Experimental data as given in PubChem BioAssay AID1347426 (Functional Genomics Laboratory (NCATS/FGL), 2020).
Screen size: about 31,000 sequences; about 1,400 (4.5%) were called active.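 How the source made its calls: active means median seed-adjusted z-score above 1 or below -1; inactive means the rest.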 Many of the other results were omitted from the sample, so actives are more common in it than they were.

assay: Novel Modifiers of Survival Motor Neuron (SMN) Protein: Gene Identification via Genome-wide siRNA Screen; conditions: HEK293T SMN2-luciferase reporter, siRNA knockdown, 72 h; actives lie on both sides;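 further: luminescence tracks full-length SMN protein made from the SMN2 reporter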
In short: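 siRNA screen, 10418 genes ×3 siRNAs; 1 pmol/well, lipid reverse transfection into HEK293T SMN2-luc reporter line. 72 h, 37 °C, 5% CO2; ONE-Glo readout. Data: neg-ctrl normalized, log10, MAD; hit = MAD >1.0 or < -1.0.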

Q: For GGUGUUGUUUCAUCGUUUUTT against CCNL1, which median seed-adjusted z-score is on record?
A: Its median seed-adjusted z-score is -1.26 (active).

Q: Which median seed-adjusted z-score does the source give for CGGUUGAACUUCGAAAUAUTT against NF1 here?
A: The median seed-adjusted z-score was -0.36 (inactive).

Q: Which median seed-adjusted z-score does the source give for GGAUUCUAAGUACAGAGAATT against ZNF323 here?
A: Its median seed-adjusted z-score is -0.319 (inactive).

Q: For GGGUCUUACGAAUGCGGAATT against ZNF618, which median seed-adjusted z-score is on record?
A: Its median seed-adjusted z-score is 0.311 (inactive).

Q: For AGAACAACCGGAUUCGAGATT against LRRC52, which median seed-adjusted z-score is on record?
A: Its median seed-adjusted z-score is 0.118 (inactive).

Q: With GGUUACAAGCGGUUUGGUATT against COLEC12 as the sequence, how does the median seed-adjusted z-score read?
A: Its median seed-adjusted z-score is -1.04 (active).

Q: Which median seed-adjusted z-score does the source give for GACUGACACGGAAUAGUGUTT against ZNF286A here?
A: Its median seed-adjusted z-score is 0.0368 (inactive).

Q: For GAAGGAGACUAAUGAGCAATT against FGD4, which median seed-adjusted z-score is on record?
A: The median seed-adjusted z-score was -0.0017 (inactive).

Q: For GAUUAACCAAGGUUGAGAATT against CNGA1, which median seed-adjusted z-score is on record?
A: The median seed-adjusted z-score was -1.08 (active).

Q: Which median seed-adjusted z-score does the source give for GUGGGUAACUGGAACAAAATT against MFGE8 here?
A: Its median seed-adjusted z-score is 0.0367 (inactive).

Q: Which median seed-adjusted z-score does the source give for GGCUUUGUCAGUUCCCAGATT against SPRR2B here?
A: Its median seed-adjusted z-score is 0.388 (inactive).

Q: For GCCGAAUUGUUUCUAGUUATT against PIN1, which median seed-adjusted z-score is on record?
A: The median seed-adjusted z-score was 0.156 (inactive).

Q: Which median seed-adjusted z-score does the source give for GGUUGUUUUGGAAACCGAATT against NAT12 here?
A: The median seed-adjusted z-score was -0.0807 (inactive).

Q: Which median seed-adjusted z-score does the source give for CGCGUUCUUCGAUAUGGUATT against PCDHGB6 here?
A: Its median seed-adjusted z-score is 0.34 (inactive).

Q: Which median seed-adjusted z-score does the source give for AGGCCUUUCUGGGACCUUATT against ZP4 here?
A: The median seed-adjusted z-score was 0.0498 (inactive).

Q: Which median seed-adjusted z-score does the source give for CAAAAGGACAAAUCAACGATT against DDAH1 here?
A: Its median seed-adjusted z-score is 0.138 (inactive).

Q: For AUAUCAGGCUGGUUUACAATT against PLA2G15, which median seed-adjusted z-score is on record?
A: The median seed-adjusted z-score was 0 (inactive).

Q: Which median seed-adjusted z-score does the source give for GCUACAUCGAGGACCUUAATT against SERPINB1 here?
A: The median seed-adjusted z-score was 0.734 (inactive).

Q: Which median seed-adjusted z-score does the source give for CACUCGUUCCGGUUCCUUUTT against ZNF439 here?
A: The median seed-adjusted z-score was -0.26 (inactive).

Q: For CGAAAAGUCUCACAGUGGATT against ZNF563, which median seed-adjusted z-score is on record?
A: The median seed-adjusted z-score was 0.00283 (inactive).

Q: Which median seed-adjusted z-score does the source give for GAAUAUUGCAAUAGACUUATT against ZNF678 here?
A: The median seed-adjusted z-score was 0.172 (inactive).

Q: With GGGAUAAGCAGAUAGAAGATT against MYST2 as the sequence, how does the median seed-adjusted z-score read?
A: The median seed-adjusted z-score was -1.46 (active).

Q: Which median seed-adjusted z-score does the source give for GGCGAACUGUUUUAGAAGATT against CCNB2 here?
A: Its median seed-adjusted z-score is 0.0328 (inactive).

Q: With CAAGAUCUAUGAUAAGGAUTT against GUCA1B as the sequence, how does the median seed-adjusted z-score read?
A: The median seed-adjusted z-score was 0 (inactive).

Q: Which median seed-adjusted z-score does the source give for GCGAGUGUCUUGAAGUAUATT against PLAA here?
A: Its median seed-adjusted z-score is -0.192 (inactive).

Q: Which median seed-adjusted z-score does the source give for CCGGUAUUAGAAUCAAAGATT against POLS here?
A: Its median seed-adjusted z-score is -0.334 (inactive).

Q: With AGCUCUUAUUAGCUGCAUATT against MS4A7 as the sequence, how does the median seed-adjusted z-score read?
A: The median seed-adjusted z-score was 0.0794 (inactive).

Q: Which median seed-adjusted z-score does the source give for CCCUUGAAGGCAAAGAUCATT against OPRK1 here?
A: The median seed-adjusted z-score was -1.08 (active).

Q: With GAACUGCUCAGGACUAUAATT against TBRG1 as the sequence, how does the median seed-adjusted z-score read?
A: The median seed-adjusted z-score was -1.47 (active).

Q: For CGAAAGGAAACCUAACGAATT against HIVEP2, which median seed-adjusted z-score is on record?
A: Its median seed-adjusted z-score is 0.294 (inactive).
